In PubChem BioAssay AID720504 (National Center for Advancing Translational Sciences (NCATS), 2013):
Hit rate of the full screen: of about 360,000 compounds, about 10,000 (2.8%) were called active. Roughly 4% stayed inconclusive and do not appear here. Calls come from the whole dose curve; as a rule, active = well fitted inhibition curve with a large enough effect; inconclusive = small, poorly fitted or top-dose-only effect; inactive = flat fitted curve, though single readings scatter. The sample as a whole holds a higher share of actives than the screen did.
% is set by controls: 0 for no effect and ±100 for the full control effect; potency is the fitted concentration of half-maximal effect.
Note: nearly all actives have a fitted effect of over 65% in size.
Throughout, for max response, negative = inhibition: series mostly up to about 57 µM.

What follows are molecules tested against Serine/threonine-protein kinase PLK1 (Homo sapiens) (UniProt P53350) (assay: qHTS for Inhibitors of PLK1-PDB (polo-like kinase 1 - polo-box domain): Primary Screen). Settings: Plk1 PBD binding of FITC phosphopeptide, fluorescence polarization.
Chain of Serine/threonine-protein kinase PLK1 (Homo sapiens) (P53350 whole entry, looked up, the tested form may be a part): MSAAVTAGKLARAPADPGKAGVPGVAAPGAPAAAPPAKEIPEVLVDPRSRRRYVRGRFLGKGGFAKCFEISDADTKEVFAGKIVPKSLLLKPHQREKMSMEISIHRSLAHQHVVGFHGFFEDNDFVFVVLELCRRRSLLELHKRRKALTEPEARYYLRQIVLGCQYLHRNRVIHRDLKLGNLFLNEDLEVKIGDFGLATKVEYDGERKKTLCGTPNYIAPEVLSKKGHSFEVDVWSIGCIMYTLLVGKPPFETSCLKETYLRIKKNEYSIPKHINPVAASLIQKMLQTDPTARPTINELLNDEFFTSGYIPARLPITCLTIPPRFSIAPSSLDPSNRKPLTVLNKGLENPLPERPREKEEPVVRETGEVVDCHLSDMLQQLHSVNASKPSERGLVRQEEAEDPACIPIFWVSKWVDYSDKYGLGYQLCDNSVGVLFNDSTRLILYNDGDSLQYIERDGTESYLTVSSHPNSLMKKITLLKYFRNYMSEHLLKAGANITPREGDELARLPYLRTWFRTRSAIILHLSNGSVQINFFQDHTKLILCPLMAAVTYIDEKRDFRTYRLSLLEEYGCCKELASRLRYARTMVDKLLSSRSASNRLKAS
NS(=O)(=O)c1ccc(NC(=S)N2CCCC2)cc1 was tested, and the max response, negative = inhibition was -13.8% (inactive). N#Cc1cc([N+](=O)[O-])ccc1Oc1cccc(/C=N/NC(=O)c2ccc(Cl)cc2)c1 was tested, and the max response, negative = inhibition was 0.641% (inactive). C=CCNC(=S)N1CCc2[nH]c3ccccc3c2C1 was tested, and the max response, negative = inhibition was -8.32% (inactive). In the case of CC1=C(C(=O)N2CCOCC2)CC(CC(=O)NCCCN(C)C)C(=O)N1Cc1ccc(C(C)(C)C)cc1 (stereo not drawn), the max response, negative = inhibition is reported as -2.35% (inactive). With CCOC(=O)c1cc(-c2sc(NC(=O)c3ccccc3)nc2C)n(-c2ccc(Br)cc2)n1 the max response, negative = inhibition was -6.87% (inactive). O=C(CCc1ccccc1)NNc1ccc(F)cc1 was tested, and the max response, negative = inhibition was -17.7% (inactive). With CC(=O)O[C@H]1c2ccccc2-c2ccccc2[C@@H]1OC(C)=O the max response, negative = inhibition was 1.29% (inactive). With CCCNC(=O)C[C@@H]1CC[C@@H]2[C@H](COC[C@H](O)CN2C(=O)c2cc(Cl)cc(Cl)c2)O1 the max response, negative = inhibition was -0.764% (inactive). In the case of c1ccc(Cc2ccc(OCCn3ccnc3)cc2)cc1, the max response, negative = inhibition is reported as 4.09% (inactive). With O=C(OCc1cn([C@H]2C[C@H](c3ccccc3)N(C(=O)c3cccs3)C[C@@H]2O)nn1)c1ccccc1 the max response, negative = inhibition was -2.46% (inactive). With COc1ccc(C(C(=O)NC(C)(C)C)N(Cc2ccc(F)cc2)C(=O)CCC(=O)Nc2cc(C)on2)cc1 (stereo not drawn) the max response, negative = inhibition was -11.5% (inactive). With O=C1NC(c2ccc(-c3ccccc3[N+](=O)[O-])o2)C(C(=O)c2ccc(Cl)cc2)C(O)(C(F)(F)F)N1 (stereo not drawn) the max response, negative = inhibition was -5.49% (inactive). With COC(=O)C[C@H]1C[C@@H]2c3cc(NC(=O)Nc4ccccc4)ccc3O[C@@H]2[C@@H](CO)O1 the max response, negative = inhibition was 0.628% (inactive). Cc1cnc(C(=O)N2CCCC(C(=O)c3ccc(C(F)(F)F)cc3)C2)cn1 (stereo not drawn) was tested, and the max response, negative = inhibition was 6.24% (inactive). For CCCCC[C@H](C)N1C[C@@H](COCc2ccccc2)Oc2cc(N3CC[C@@H](N(C)C)C3)ccc2S1(=O)=O, the max response, negative = inhibition was 4.46% (inactive). CCn1c(Cc2ccccc2)nnc1SCc1nc2ccccc2c(=O)[nH]1 was tested, and the max response, negative = inhibition was -5.5% (inactive). In the case of Cc1ccc(C=O)c([B-](F)(F)F)c1, the max response, negative = inhibition is reported as -2.89% (inactive). CC1CC(NC(=S)N(C)C)CC(C)(C)C1 (stereo not drawn) was tested, and the max response, negative = inhibition was -1.25% (inactive). CC(=O)N1c2ccc(S(=O)(=O)N(C)CC(=O)N(C)Cc3ccccc3)cc2CC1C (stereo not drawn) was tested, and the max response, negative = inhibition was 5.96% (inactive). COc1ccc(CNC(=O)COC(=O)C(CCSC)N2C(=O)c3ccccc3C2=O)cc1 (stereo not drawn) was tested, and the max response, negative = inhibition was -13.1% (inactive). For Cc1cc(C(=O)OCC(=O)N2C(C)CCCC2C)c2ccccc2n1 (stereo not drawn), the max response, negative = inhibition was -9.12% (inactive). O=C1NC[C@H](CCCCN2C[C@H](Cc3ccc(O)cc3)N(CCc3ccccc3)C(=O)C2=O)N(CCc2ccccc2)C1=O was tested, and the max response, negative = inhibition was -1.17% (inactive). For FC(F)(F)c1cccc(-c2nc3ccccc3n2C(c2ccccc2)c2nc3ccccc3[nH]2)c1 (stereo not drawn), the max response, negative = inhibition was -0.5% (inactive). In the case of COc1ccc(Cc2n[nH]c(=S)n2NC(=O)Nc2ccc(C)cc2)cc1, the max response, negative = inhibition is reported as -9.65% (inactive). With O=S(=O)(c1ccc(F)cc1)N1CCN(C(=S)NCc2ccco2)CC1 the max response, negative = inhibition was -10.7% (inactive). CCOC(=O)c1sc(NC(=O)CSc2nc(C)cc(C(F)(F)F)n2)c(C#N)c1C was tested, and the Potency was 2.99 µM (active). For CC1=C(C(=O)N(C(C)C)C(C)C)CC(CC(=O)NCCCCc2ccccc2)C(=O)N1CCC1=CCCCC1 (stereo not drawn), the max response, negative = inhibition was 1.49% (inactive). CCc1nc2ccc(C(=O)N3CCC(O)(Cc4ccccc4)CC3)cn2c1N(C)C(=O)Cc1ccccc1 was tested, and the max response, negative = inhibition was -2.01% (inactive). For COC(=O)c1nc(NC(=O)c2ccc(F)cc2)n[nH]1, the Potency was 15 µM (active). In the case of C=CCn1c(SCc2cccc(F)c2)nc2cc(C(=O)N3CCC(C(N)=O)CC3)ccc2c1=O, the max response, negative = inhibition is reported as -5.4% (inactive). In the case of CC1(Cc2ccccc2C#N)C(=O)Nc2ccc(-c3ccc4[nH]ccc4c3)cc21 (stereo not drawn), the max response, negative = inhibition is reported as 2.71% (inactive). With Cc1[nH][nH]c(=O)c1C(c1ccc(-c2ccc(Cl)cc2)o1)c1c(C)[nH][nH]c1=O the Potency was 26.7 µM (active). For COc1ccc(-c2c(C#N)cnc(C)c2C)c(O)c1OC, the max response, negative = inhibition was -12.9% (inactive). With O=C(NCc1ccc(F)cc1)c1cc(C2CCCCN2C(=O)c2cccs2)on1 (stereo not drawn) the max response, negative = inhibition was -1.47% (inactive). With CCOC(=O)[C@]12CCC=C1N(Cc1cccc3ccccc13)C(=O)[C@H](CC(=O)NCc1cccc(C(F)(F)F)c1)C2 the max response, negative = inhibition was -6.42% (inactive). In the case of O=C(N/N=C/c1ccc(Cl)cc1)c1nc2ccc([N+](=O)[O-])cc2c(=O)[nH]1, the Potency is reported as 18.9 µM (active). For Cc1cccc(NC(=O)c2cc(S(=O)(=O)N3CCC4(CC3)OCCO4)ccc2F)c1, the Potency was 26.7 µM (active). For O=C(Nc1ccc2c(c1)[C@@H]1C[C@@H](CC(=O)N3CCCCC3)O[C@@H](CO)[C@@H]1O2)NC1CCCCC1, the max response, negative = inhibition was 2.32% (inactive). In the case of COc1ccc(CNC(=O)C2CCN(S(=O)(=O)c3ccc(SC)cc3)CC2)cc1, the max response, negative = inhibition is reported as -7.7% (inactive). In the case of O=C1Nc2ccc(Br)cc2/C1=N/N=C/C1=C(N2CCOCC2)C(=C\c2ccccc2)/CC1, the max response, negative = inhibition is reported as -6.57% (inactive). In the case of c1ccc(C(=NNc2nc3ccccc3s2)c2ccccn2)cc1, the max response, negative = inhibition is reported as -7.03% (inactive). Cc1c(NC(=O)COC(=O)/C=C/c2cccc(F)c2)c(=O)n(-c2ccccc2)n1C was tested, and the max response, negative = inhibition was -2.07% (inactive). In the case of O=C(c1ccc(Cl)c(S(=O)(=O)N2CCCCC2)c1)N1CCCCCC1, the max response, negative = inhibition is reported as -9.42% (inactive). In the case of CCCCC1(C(=O)OCC)NC(c2ccc(O)cc2)C2C(=O)N(c3ccccc3)C(=O)C21 (stereo not drawn), the Potency is reported as 11.9 µM (active). For CCOC(=O)c1c(NC(=O)C2(C)Cc3ccccc3C(=O)O2)sc2c1CCCC2 (stereo not drawn), the Potency was 23.8 µM (active). CCNC(=O)C1(C)CCCN(C(=O)c2ccc3ccccc3n2)C1 (stereo not drawn) was tested, and the max response, negative = inhibition was -13.8% (inactive). In the case of Cn1c(Cc2cccc3ccccc23)nnc1SCC(=O)N1CCN(c2cccc(Cl)c2)CC1, the Potency is reported as 29.9 µM (active). For CC(=O)Nc1ccc(C=CC(=O)c2ccc([N+](=O)[O-])cc2)cc1, the max response, negative = inhibition was -8.08% (inactive). In the case of O=C(Nc1ccccc1[N+](=O)[O-])C1C(c2ccccc2)=C1c1ccccc1, the max response, negative = inhibition is reported as 0.94% (inactive). CCOC(=O)[C@]12CCCC=C1N(Cc1cccc3ccccc13)C(=O)[C@H](CC(=O)NCC13CC4CC(CC(C4)C1)C3)C2 was tested, and the max response, negative = inhibition was -3.19% (inactive). With COc1cc(C(=O)N2CCN(C3CCC(C)CC3)CC2)cc(OC)c1OC (stereo not drawn) the max response, negative = inhibition was -10% (inactive). CC1=C(C(=O)N2CCOCC2)CC(CC(=O)NCCN2CCOCC2)C(=O)N1CCC1=CCCCC1 (stereo not drawn) was tested, and the max response, negative = inhibition was 1.89% (inactive). For COc1ccc(Cl)cc1NC(=O)CCS(=O)(=O)c1cc2c(cc1C)NC(=O)CO2, the max response, negative = inhibition was -11.9% (inactive). For COc1ccc(C(=O)N2CCCCC2C(=O)Nc2ccc(-n3nc(C)cc3C)cc2)o1 (stereo not drawn), the Potency was 23.8 µM (active). For CC1CN(C(=O)c2cccc(NS(=O)(=O)c3ccc(Br)cc3)c2)CC(C)O1 (stereo not drawn), the max response, negative = inhibition was -2.62% (inactive). In the case of CCCN(CCC)C(=O)C1c2ccccc2Oc2ccccc21, the max response, negative = inhibition is reported as -4.59% (inactive). With Cc1c(NC(=O)c2coc(=O)c(Br)c2)c(=O)n(-c2ccccc2)n1C the max response, negative = inhibition was -12.4% (inactive). O=C(Cn1cnc2c(OCc3ccccc3)ncnc21)NCc1nc2ccccc2[nH]1 was tested, and the Potency was 21.2 µM (active).
